A selection: hits, their analogues and other compounds. The true share with any hit is near 10%.
Pf growth 48h = P. falciparum growth inhibition at 48 hours (one generation) | P. falciparum luciferase growth in erythrocytes, 48 h | Potency, µM (series often up to 28.7 µM), for inactives: at the highest dose activity change, negative = inhibition, usual class: inhibitors | hit rate 5.9% among 310,000 | AID 504832; further: on the % scale 0 is the no-effect control and ±100 the full control effect
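Erythrocytes infected with P. falciparum carrying an integrated firefly luciferase reporter (2% hematocrit, 0.1% parasitemia final) were exposed to compounds in RPMI 1640 with 0.5% Albumax at 37 C, 5% CO2. Growth inhibition was scored as reduced luminescence.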
NS1 inh = blocks influenza NS1 protein function; Potency, µM (top dose mostly 46.1 µM), without a hit: at the top dose activity, positive = more growth; hit rate 0.4% among 270,000; calls by dose curve; further: actives are rising curves; nearly all actives have a fitted effect of over 50% in size
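Read-out: OD600 growth recovery of NS1-expressing budding yeast. Cells grown overnight at 30C in -URA glucose medium, washed, resuspended and diluted 1:100 in 2% galactose assay medium, pH 6.0. Same strain lacking NS1 served as positive control.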
SARS PLpro yeast = inhibitors of SARS-CoV papain-like protease in yeast | S. cerevisiae expressing SARS-CoV PLpro, growth rescue | Potency, µM (top dose mostly 32.9 µM), for the others: top-dose activity, positive = growth rescue, usual class: activators | hit rate 0.19% among 330,000 | AID 485353; calls by dose curve; further: 0% is about no effect; nearly all actives have a fitted effect of over 55% in size
Pf growth 96h = P. falciparum growth inhibition at 96 hour, primary screen for plastid delayed-death inhibitors; hit rate 6.9% among 320,000; Potency, µM (doses to about 28.7 µM), without a hit: top-dose activity change, negative = inhibition, hits mostly inhibitors; AID 504834; P. falciparum luciferase reporter growth, 96 h; further: on the % scale 0 is the no-effect control and ±100 the full control effect
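P. falciparum expressing integrated firefly luciferase, in erythrocytes at 2% hematocrit, 0.05% parasitemia, incubated with compounds 96 h at 37 C, 5% CO2. Growth inhibition read as loss of luminescence; two-generation exposure targets delayed-death apicoplast inhibitors.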
* marks the source's active call; other numbers are inactive results. Unless noted, the call rests on the fitted dose curve; in most records, active means well fitted inhibition curve with a large enough effect; inconclusive means small, poorly fitted or top-dose-only effect, or another doubt; inactive means no such curve, though single readings can be large or run the other way. Potency means the concentration at half of the fitted maximal effect.

How did O=C(CSc1nc2nc3c(cc2c(=O)n1-c1ccccc1)CCCC3)Nc1ccccc1 do in these assays?
Pf growth 48h: inconclusive; NS1 inh: 3%; SARS PLpro yeast: -21%; Pf growth 96h: 12µM*

How did CCOC(=O)c1c(CN(CC)CC)oc2ccc(OC)cc12 do in these assays?
Pf growth 48h: inconclusive; NS1 inh: -4%; SARS PLpro yeast: -11%; Pf growth 96h: 15µM*

Results for Cc1ccc(N)c(C)c1 ?
Pf growth 48h: 1%; SARS PLpro yeast: -3%; Pf growth 96h: inconclusive

Results for CCN(CC(=O)NCc1cccs1)C(=O)CCc1c[nH]c2ccccc12 ?
Pf growth 48h: -4%; SARS PLpro yeast: -2%; Pf growth 96h: inconclusive

How did O=C(Nc1ccc(Cl)c([N+](=O)[O-])c1)C(Sc1ccccc1)c1ccccc1 (configuration not stated) do in these assays?
Pf growth 48h: 13µM*; NS1 inh: -32%; SARS PLpro yeast: -83%; Pf growth 96h: inconclusive

How did CN1C(=O)C(CC(=O)Nc2ccc(F)cc2)N(NC(=O)c2cccc(F)c2)C1=S (configuration not stated) do in these assays?
Pf growth 48h: inconclusive; NS1 inh: 6%; SARS PLpro yeast: 3%; Pf growth 96h: inconclusive

Results for COc1ccc(CN(C)C(=O)c2ccc3c(=O)n4c(nc3c2)CCC4)cc1 ?
Pf growth 48h: -2%; NS1 inh: -13%; SARS PLpro yeast: -4%; Pf growth 96h: inconclusive

What do the screens show for `CC1(c2ccc(Cl)cc2)NC(=O)CS1` (configuration not stated)?
Pf growth 48h: 18%; NS1 inh: 0%; SARS PLpro yeast: -1%; Pf growth 96h: 0.26µM*

What do the screens show for `COc1ccccc1N1CCN(C(c2cccs2)C(C)NC(=O)c2ccncc2)CC1` (configuration not stated)?
Pf growth 48h: inconclusive; NS1 inh: -11%; SARS PLpro yeast: 0%; Pf growth 96h: inconclusive

What do the screens show for `COc1cccc(NC(=O)Cn2nnc(C(=O)NCCc3ccccc3)c2N)c1`?
Pf growth 48h: inconclusive; NS1 inh: 9%; SARS PLpro yeast: 1%; Pf growth 96h: inconclusive

Results for CCCC[N+]12CCC(CC1)C(C(=O)c1cccs1)C2 (configuration not stated) ?
Pf growth 48h: 10µM*; NS1 inh: 9%; SARS PLpro yeast: 1%; Pf growth 96h: 2.6µM*

Results for CC12CCC(=O)C=C1CCC1C2CCC2(C)C(O)CCC12 (configuration not stated) ?
Pf growth 48h: -18%; NS1 inh: -11%; SARS PLpro yeast: -4%; Pf growth 96h: 49%

Results for CC[n+]1c(/C=C/c2ccc(OC)c(OC)c2)ccc2ccccc21 ?
Pf growth 48h: 1µM*; NS1 inh: -15%; SARS PLpro yeast: -7%; Pf growth 96h: -19%

Results for CN(CC(=O)Nc1ccc(Cl)cc1)C1CCCCC1 ?
Pf growth 48h: 0%; NS1 inh: -15%; SARS PLpro yeast: 7%; Pf growth 96h: -36%

Results for O=C(Nc1ncccc1O)c1ccc(Cl)c(S(=O)(=O)N2CCCCCC2)c1 ?
Pf growth 48h: -30%; SARS PLpro yeast: 0%; Pf growth 96h: inconclusive

How did Cc1cc(C)c(NC(=O)CSc2nccn2C)c(C)c1 do in these assays?
Pf growth 48h: 15%; NS1 inh: 12%; SARS PLpro yeast: 10%; Pf growth 96h: 0.074µM*

Results for CCc1ccccc1Nc1nc(N)nc(COC(=O)CCNS(=O)(=O)c2ccccc2)n1 ?
Pf growth 48h: 12µM*; SARS PLpro yeast: 2%; Pf growth 96h: inconclusive

What do the screens show for `Cc1ccc(NC(=O)N2CCCC2C(=O)Nc2ccc3c(c2)OCCO3)cc1` (configuration not stated)?
Pf growth 48h: 31%; NS1 inh: 12%; SARS PLpro yeast: -18%; Pf growth 96h: 3%

What do the screens show for `Cc1cc(Cl)ccc1NC(=S)NCCN1CCOCC1`?
Pf growth 48h: -2%; NS1 inh: 10%; SARS PLpro yeast: 2%; Pf growth 96h: 5.2µM*

Results for COc1ccc2c(c1)sc(N)[n+]2Cc1cc(C)cc2cccnc12 ?
Pf growth 48h: 9.3µM*; NS1 inh: -12%; SARS PLpro yeast: -5%; Pf growth 96h: inconclusive

How did COC(=O)[C@@]12CCCCN1[C@H](c1ccc(-c3cc(C(C)=O)cs3)c(OC)c1)[C@H]1C(=O)N(C)C(=O)[C@H]12 do in these assays?
Pf growth 48h: 4.1µM*; SARS PLpro yeast: -1%; Pf growth 96h: inconclusive

Results for Nc1c(C(=O)OCc2ccccc2)c2nc3ccccc3nc2n1Cc1cccs1 ?
NS1 inh: 9%; SARS PLpro yeast: -7%; Pf growth 96h: 15µM*
